An excerpt weighted towards active compounds, which were near 3.4% of everything screened.
FBW7 activator – FBW7 E3 ligase activators, primary screen, biochemical, AlphaScreen, human; F-box/WD repeat-containing protein 7 (Homo sapiens), Q969H0; AlphaScreen FBW7–phospho-cyclin E peptide binding, activator screen; normalized activity (activation), % at 26.1 µM; actives 0.13% (n = 650,000); AID 1259310, 2017; in the data active = normalized activity above about 1.9%;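 note: purified mutant Fbw7 with reduced substrate affinity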
GPR151 ag – activators of human GPR151, primary screen, cell-based, PathHunter beta-arrestin, luminescence; G-protein coupled receptor 151 (Homo sapiens), Q8TDV0; PathHunter beta-arrestin GPR151 cells; activation, % at 11.2 µM; actives 1% (n = 650,000); AID 1508602, 2020; in the data active = activation above about 4.9%;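 note: 0% = median of compound wells and 100% = cells with positive control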
Target sequence (Q8TDV0 whole entry, looked up): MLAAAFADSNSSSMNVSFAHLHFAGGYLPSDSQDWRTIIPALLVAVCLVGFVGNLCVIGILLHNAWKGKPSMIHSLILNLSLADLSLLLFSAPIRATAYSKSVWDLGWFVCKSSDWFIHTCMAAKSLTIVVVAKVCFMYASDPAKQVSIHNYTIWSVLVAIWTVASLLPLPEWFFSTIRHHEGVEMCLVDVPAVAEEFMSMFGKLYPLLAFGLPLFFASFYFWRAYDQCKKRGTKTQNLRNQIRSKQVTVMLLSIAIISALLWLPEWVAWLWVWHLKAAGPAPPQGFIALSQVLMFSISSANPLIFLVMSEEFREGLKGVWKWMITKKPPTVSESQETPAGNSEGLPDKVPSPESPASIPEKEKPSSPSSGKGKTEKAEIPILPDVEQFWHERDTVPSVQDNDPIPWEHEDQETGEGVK
TEAD-YAP block – TEAD-YAP interaction inhibition, primary screen, TEAD-YAP interaction inhibitor project, luminescence, HEK-TIYL cells | actives 1.4% (n = 640,000) | TEAD-Gal4/YAP UAS-luciferase luminescence | inhibition, % at 9.12 µM | AID 1259422, 2018; in the data active = inhibition above about 32%;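 note: 0% = median of test compound wells and 100% = reference inhibitor wells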
MITF inh – MITF inhibitors, primary screen, biochemical, AlphaScreen, human. actives 0.91% (n = 650,000). AlphaScreen MITF homodimerization, bead proximity signal. AID 1259374, 2018. inhibition, % at 2.6 µM; in the data active = inhibition above about 50%;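 note: 0% = vehicle wells with protein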
The depositor's hits bear a star.

SMILES	FBW7 activator	GPR151 ag	TEAD-YAP block	MITF inh
CC12CC3CC(C)(C1)CC(CNC(=O)COc1ccccc1)(C3)C2	0.0	2.2	9.3	3.5
O=C(Nc1ccc2c(c1)OCO2)c1ccccc1SCC(=O)N1CCc2ccccc21	-0.1	-1.1	36.2*	-10.0
Cc1c(Cl)cccc1NC(=O)NNS(=O)(=O)c1ccc(F)cc1	0.0	0.3	7.3	7.7
COc1ccc(C(=O)Nn2c(SCc3cccnc3)nc3ccccc3c2=O)cc1	0.0	-0.9	66.4*	-14.0
COc1cccc(C(=O)Oc2coc(CSc3nnc(NC(C)=O)s3)cc2=O)c1	-0.1	-0.6	-2.1	-5.1
CN(C)C1=C/C(=N/S(=O)(=O)c2ccccc2)c2ccccc2C1=O	-0.3	1.7	90.3*	58.5*
Cc1nc2ccccc2c(=O)n1CC(=O)N1CCOCC1	0.7	-1.5	6.4	10.4
CCC(C)c1ccccc1NC(=O)CCNC(C)=O (stereo not drawn)	-0.1	-0.4	6.3	-6.2
CCC(=O)Nc1nc(C)c(-c2csc(NCc3ccccc3)n2)s1	-0.1	-0.7	30.9	1.7
COCCn1c(C)cc(C(=O)CSc2nnc(C)s2)c1C	-0.2	-6.3	70.1*	-1.5
O=c1c(Cl)c(Cl)cnn1-c1ccccc1	0.0	0.3	92.8*	-4.0
O=C(NN1C(=O)C2C3C=CC(C3)C2C1=O)c1ccc(Cl)cc1Cl (stereo not drawn)	0.0	-0.4	-2.0	12.3
C/C(CC(=O)Nc1ccccc1F)=N\NC(=O)COc1ccc(Br)cc1C	0.1	0.6	6.0	-6.0
COc1ccc(-c2nc3n(n2)C(c2cc(OC)ccc2OC)C(C(N)=O)=C(C)N3)cc1 (stereo not drawn)	0.0	1.2	2.2	9.1
NC(=O)c1ccccc1Nc1cc(NC(=O)Cc2ccc(CN3CCOCC3)cc2)ncc1C(F)(F)F	-0.1	1.4	98.6*	6.0
CN(C)c1ccc(/C=N/NC(=O)c2[nH]ncc2Br)cc1	0.0	-8.2	31.9*	-2.5
Cc1ccccc1C(=O)Nc1cccc(C(=O)N/N=C/c2cc([N+](=O)[O-])ccc2O)c1	0.0	1.2	-4.2	9.5
COc1ccc(Cl)cc1N(CC(=O)N1CCC(Cc2ccccc2)CC1)S(=O)(=O)c1ccccc1	-0.2	0.3	6.1	3.8
Cn1nc(CC(=O)Nc2ccc(F)cc2Cl)c2ccccc2c1=O	-0.1	0.6	45.8*	-13.0
Cc1ccc(-n2c(-c3ccccc3)c[n+]3c2CCCCC3)cc1	0.0	-0.7	58.8*	13.0
CC(C)(C)NC(=O)COC(=O)COc1ccc(C#N)cc1	-0.1	1.1	-0.1	-4.8
CCCNc1ccnc2c(-c3ccc(N)cc3)cnn12	1.0	-1.2	75.7*	4.1
COc1ccc(-c2nc(Nc3ccc(NC(C)=O)cc3)c3ncn(-c4ccsc4)c3n2)cn1	0.1	2.9	50.8*	8.7
Cc1cnc(Nc2ccncn2)nc1NCCc1ccc(O)cc1	0.0	0.5	5.1	19.9
COCCn1c2c(c(=O)[nH]c1=O)C(c1ccccc1)C1=C(N2)c2ccccc2C1=O (stereo not drawn)	0.1	0.9	10.4	6.6
SMILES	FBW7 activator	GPR151 ag	TEAD-YAP block	MITF inh
O=C(O)c1cc(N=Cc2c(O)n(Cc3ccco3)c(=O)[nH]c2=O)ccc1Cl	-0.2	-0.4	5.1	76.2*
CCOc1ccc2nc(NC(=O)c3cc4ccccc4o3)sc2c1	-0.1	1.4	-7.2	4.4
O=C(O)c1ccc(C(=O)Nc2ccccc2S(=O)(=O)Nc2nccs2)cc1	3.7*	-0.8	-3.9	9.3
Cc1ccc(C)n1-c1ccc(C(=O)O)c(Cl)c1	-0.7	2.4	-6.5	81.3*
CN1CCN(c2ccc(-c3nc(NCc4cccnc4)c4ncn(-c5ccsc5)c4n3)cc2)CC1	-0.1	-3.1	36.0*	32.4
Cn1cc(-c2ccnc(NC(=O)Cc3ccc4c(c3)OCO4)c2)cn1	-0.7	1.5	33.9*	1.8
c1ccc(-c2nc(NC3CC3)cc(-c3cccnc3)n2)cc1	0.1	1.2	23.1	17.0
CC(C)(C)OCC(O)CN1CCN(C(=O)c2ccccc2)CC1 (stereo not drawn)	-0.3	-2.2	-12.0	42.7
